Screens (PubChem BioAssay)
This is a sample that favours compounds with a hit; in the whole collection about 6.6% have one here.
MCF10A rereplic: inducers of DNA re-replication in MCF 10A breast cells. Potency, µM (series often up to 46.1 µM), inactives show at the highest dose activity, positive = re-replication, usual class: activators. MCF 10A DNA re-replication, Hoechst nuclear intensity, 48 h. 2.9% of 350,000 active; also: % of control where 0% means no effect; nearly all actives have a fitted effect of over 50% in size
KB-V1 MDR tox: KB-V1 MDR subline cytotoxicity. KB-V1 MDR cells viability, CellTiter-Glo, 72 h. Potency, µM (top dose mostly 46.1 µM), hits mostly cytotoxic. 3.4% of 400,000 active. AID 1347076; also: % is scaled to controls: 0 for no effect and ±100 for the full control effect; nearly all actives have a fitted effect of over 60% in size
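Following 72 h at 37 degrees C with compound, KB-V1 cell viability was read by CellTiter-Glo luminescence, medium being phenol-red-free DMEM plus 10% FBS; concentration-response parameters came from normalized, curve-fitted qHTS data.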
PTAP TSG101 blk: blocks PTAP/TSG101 interaction to inhibit HIV-1 budding. Q99816. Potency, µM (titrated, usually from 115 µM), without a hit: top-dose activity change, negative = inhibition, most hits filed as inhibitors. 340,000 tested, under 10 active. Fluorescence polarization, FITC-PTAP peptide / Tsg101 binding. AID 493005; active = well fitted inhibition curve with a large enough effect in the main read-out, with a control signal flat, not every such curve was filed as active; inconclusive = small, poorly fitted or top-dose-only effect, or effect the other way, or a change in a side signal; inactive = no such curve, though single readings can be large or run the other way; also: % of control where 0% means no effect
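Fluorescence anisotropy tracks displacement of a FITC-tagged PTAP peptide (50 nM) from the Tsg101 binding domain (10 uM), following a 20 min room-temperature incubation at pH 7.5.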
RGS4 inhibitor: blocks human RGS4-accelerated GTP hydrolysis; Potency, µM (titrated, usually from 114 µM), for inactives: at the highest dose activity change, negative = inhibition, hits mostly inhibitors; AID 504845; P49798; Transcreener GDP fluorescence polarization, RGS4-accelerated GTP hydrolysis; 0.039% of 390,000 active; also: % is scaled to controls: 0 for no effect and ±100 for the full control effect; nearly all actives have a fitted effect of over 75% in size
Target sequence (P49798 whole entry, looked up): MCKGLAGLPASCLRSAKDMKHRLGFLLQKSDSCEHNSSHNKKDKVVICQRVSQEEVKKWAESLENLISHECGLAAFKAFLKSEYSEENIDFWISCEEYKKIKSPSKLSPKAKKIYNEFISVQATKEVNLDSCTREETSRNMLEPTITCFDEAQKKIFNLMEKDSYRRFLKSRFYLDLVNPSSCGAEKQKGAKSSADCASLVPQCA
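MLSMR compounds (23 nl, pin-transferred) preincubated 10 min at room temperature with a 500nM (2x) first reagent, then RGS4 at 900nM (2x) plus Transcreener GDP mix added; fluorescence polarization (620/688 nm) read before and after 90 min at 30 °C.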
SW480 rerep: induces DNA re-replication in SW480 colon adenocarcinoma cells | SW480 DNA re-replication, Hoechst DNA content imaging, 48 h | Potency, µM (titrated, usually from 46.1 µM), inactives show at the highest dose re-replication activation, most hits filed as activators | 1.8% of 340,000 active | AID 624297; also: % of control where 0% means no effect; nearly all actives have a fitted effect of over 55% in size
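SW480 cells exposed to compounds for 48 hr at 37 C, 5% CO2, then Hoechst-stained 40 min. Nuclear DNA content imaged by fluorescence scanning (405 nm excitation, 500-530 nm emission); re-replication scored as increased high-intensity nuclei.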
KB-3-1 tox: KB-3-1 parental cell cytotoxicity; KB-3-1 viability, CellTiter-Glo ATP luminescence, 72 h; Potency, µM (doses to about 46.1 µM), usual class: cytotoxic; 1.4% of 400,000 active; AID 1347075; also: % is scaled to controls: 0 for no effect and ±100 for the full control effect; nearly all actives have a fitted effect of over 60% in size
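KB-3-1 cells, DMEM (no phenol red) + 10% FBS; compound by pin transfer, 72 h, 37 °C. Readout: CellTiter-Glo luminescence after 10 min. Data normalized, curve-fitted.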
* marks the source's active call; other numbers are inactive results; i = inactive; u = inconclusive; x = no result shown; ! = not active in a repeat; [ ] = dose if it differs, or a comment. Unless noted, calls follow the shape of the dose curve; as a rule, active = well fitted curve in the direction sought with a large enough effect; inconclusive = small, poorly fitted or top-dose-only effect, or another doubt; inactive = no such curve, though single readings can be large; an effect the other way counts as inactive or inconclusive. Potency is read from the fitted curve at half-maximal effect.

SMILES	MCF10A rereplic	KB-V1 MDR tox	PTAP TSG101 blk	RGS4 inhibitor	SW480 rerep	KB-3-1 tox
O=S(=O)(NC1CCCCC1)c1ccc(Cl)s1	20.6µM*	u	-1.4%	9.8%	u	i
COc1ccccc1N(C(=O)c1snc(C(N)=O)c1N)C(C(=O)NCc1ccccc1)c1ccc(O)cc1 (stereo unspecified)	u	i	-4.6%	-17.6%	15.5%	i
C=CCNC(=S)NNC(=O)c1ccc([N+](=O)[O-])cc1	1.3%	i	0.3%	-15.7%	-1.4%	i
COCCNC(=O)Cc1c(C)c2c(cc(C)c3c(C(C)(C)C)coc32)oc1=O	5.8µM*	u	-2.7%	20.5%	16.4µM*	u
CNC(=S)NNC(=O)c1cccn(Cc2ccc(Cl)c(Cl)c2)c1=O	3.5%	u	-0.6%	-16.9%	0.5%	i
COc1ccc([N+](=O)[O-])cc1NC(=O)Nc1cccc(Cl)c1	-0.2%	2.91µM*	-1.0%	-18.8%	u	5.17µM*
CC1(C)C2CCC1(CS(=O)(=O)Nc1ccc(S(=O)(=O)N3CCCCC3)cc1)C(=O)C2 (stereo unspecified)	2.0%	25.9µM*	-4.4%	-33.8%	u	i
COc1cc(NC(=O)c2cc3nc(-c4ccc(C)cc4)cc(C(F)(F)F)n3n2)cc(OC)c1OC	x	i	x	0.7%	x	i
O=C(NCCc1ccccc1)C(=O)NCC1CCCN1S(=O)(=O)c1ccccc1 (stereo unspecified)	23.1µM*	11.6µM*	-2.8%	-16.0%	18.4µM*	u
CC(=O)Nc1ccc(C2Nc3c(C)cc(C)cc3-c3cc(C)nn32)cc1 (stereo unspecified)	x	i	x	-8.2%	x	i
CSc1ncc(C(=O)Nc2cc(Cl)ccc2C)c(-c2ccccc2)n1	x	i	x	6.8%	x	i
COc1ccc(Cn2c(=O)c3[nH]cnc3n(-c3ccccc3C)c2=O)cc1	16.4µM*	u	1.0%	-2.1%	16.4µM*	16.4µM*
Cn1ncc(S(=O)(=O)Cc2ccccc2)c(Br)c1=O	x	x	x	2.67µM*	x	x
COc1ccccc1[C@H]1C(c2ccccc2)=NN(c2ccccc2)[C@@H]1CO	1.84µM*	i	-3.4%	-5.6%	13µM*	i
COc1cc2nc(N3CCN(C(=O)C4COc5ccccc5O4)CC3)nc(N)c2cc1OC (stereo unspecified)	14.6µM*!	i	-1.0%	8.9%[56.9 µM]	20.6µM*!	i
CN(C)c1ccc(/C=C/c2ccnc3cc(Cl)ccc23)cc1	x	i	x	x	x	u
Cc1c(C(=O)NCc2ccc(F)cc2)sc(=O)n1Cc1ccc(C(=O)c2ccccc2)cc1	x	10.3µM*	x	x	x	u
Cc1ccc(-n2nc3c(N4CCC(C(=O)NCCc5ccccc5C)CC4)nnc(C)c3c2C)cc1	23.1µM*	u	-6.0%	15.0%	9.5%	u
Cc1ccc(-c2n[nH]c(=O)c3ccccc23)cc1S(=O)(=O)Nc1ccccc1	u	20.6µM*	0.2%	-28.9%	1.0%	u
CCNC(=O)C1CCCN1S(=O)(=O)c1ccc2ccccc2c1 (stereo unspecified)	-28.3%	i	-4.8%	-14.1%	-9.3%	u
O=C1Nc2ccc(Br)cc2C1=C1CCCCC1	18.4µM*	u	-3.0%	-18.5%	u	i
O=C1/C(=C/c2cccc([N+](=O)[O-])c2)CSc2ccc(Cl)cc21	-6.9%	i	-0.2%	19.1%	-7.5%	i
COc1cc(CN(C(=O)COc2ccccc2Cl)c2ccccn2)cc(OC)c1OC	x	i	x	-2.5%	x	i
